Source: a collection of fitness landscapes (doi:10.1126/science.1257360)
The full ranking holds about 140,000 sequences; the median of “enrichment ratio after two sorts for PhoP signalling” is about 0, and the highest 2% start at about 11. The full list was thinned out, with the highest values kept by preference.

B1: PhoQ; a variant is named by its letters at X, in order, P23837 (parent)
chain: MKKLLRLFFPLSLRVRFLLATAAVVLVLSLAYGMVALIGYSVSFDKTTFRLLRGESNLFYTLAKWENNKLHVELPENIDKQSPTMTLIYDENGQLLWAQRDVPWLMKMIQPDWLKSNGFHEIEADVNDTSLLLSGDHSIQQQLQEVREDDDDAEMTHSVAVNVYPATSRMPKLTIVVVDTIPVELKSSYMVWSWFIYVLSANLLLVIPLLWVAAWWSLRPIEALAKEVRELEEHNRELLNPATTRELTSLVRNLNRLLKSERERYDKYRTTLTDLTHSLKTPLXXLQXXLRSLRSEKMSVSDAEPVMLEQISRISQQIGYYLHRASMRGGTLLSRELHPVAPLLDNLTSALNKVYQRKGVNISLDISPEISFVGEQNDFVEVMGNVLDNACKYCLEFVEISARQTDEHLYIVVEDDGPGIPLSKREVIFDRGQRVDTLRPGQGVGLAVAREITEQYEGKIVAGESMLGGARMEVIFGRQHSAPKDE

Variants of: B1
Assay: enrichment ratio after two sorts for PhoP signalling (ratio (wild type AVST 3.29)); higher = more functional
Conditions: with PhoP (E. coli)

Row | Variant | enrichment ratio
1 | YGWR | ≤ 0.25
2 | KELF | ≤ 0.25
3 | LMEL | ≤ 0.25
4 | FVVT | ≤ 0.25
5 | HNCQ | ≤ 0.25
6 | KTSH | ≤ 0.25
7 | QHHI | ≤ 0.25
8 | GMRC | ≤ 0.25
9 | KCST | ≤ 0.25
10 | TCND | 20.6
11 | KSND | ≤ 0.25
12 | TCVT | ≤ 0.25
13 | TCST | 24.9
14 | HVST | ≤ 0.25
15 | MCTV | ≤ 0.25
16 | EWLV | ≤ 0.25
17 | MTFH | 3.3
18 | QYHL | ≤ 0.25
19 | YKTG | ≤ 0.25
20 | SMFS | ≤ 0.25
